What all share (parameters): species or system human, MV4-11 + K-562 + COLO205 + SK-N-BE2 + OVCAR-8
The test system of one assay is IRAK3. The conditions noted are these: read-out: apparent Kd, compound concentrations: 100 nM and 1000 nM (sheet 'Samples'), n = 1.
The test system of a further assay is PIK3CD. To be noted: read-out: apparent Kd, n = 1.
In a further assay the test system is EPHB1. The conditions noted are these: read-out: apparent Kd; compound concentrations:100 nM and 1000 nM (sheet 'Samples'); n = 1.
The test system of a further assay is LCK. The conditions noted are these: read-out: apparent Kd; compound concentrations:100 nM and 1000 nM (sheet 'Samples'); n = 1.
In a further assay the test system is MAP3K11. The conditions noted are these: read-out: apparent Kd, n = 1.
The subject of a further assay is MAPK14. The conditions noted are these: read-out: apparent Kd, n = 1.
In the next assay the test system is ABL2. To be noted: read-out: apparent Kd; compound concentrations: 100 nM and 1000 nM (sheet 'Samples'), CATDS: 2.8713823072650399E-2; n = 1.
Another assay concerns NUAK2. To be noted: read-out: apparent Kd, compound concentrations: 100 nM and 1000 nM (sheet 'Samples'), n = 1.
A further assay deals with PAK6. To be noted: read-out: apparent Kd, compound concentrations: 100 nM and 1000 nM (sheet 'Samples'), n = 1.
In another assay the test system is PKN2. To be noted: read-out: apparent Kd, n = 1.
Another assay deals with CDK2. The conditions noted are these: read-out: apparent Kd, n = 1.
The subject of another assay is BTK. The conditions noted are these: read-out: apparent Kd; compound concentrations: 100 nM and 1000 nM (sheet 'Samples'), CATDS: 1.9599592223560901E-2; n = 1.
The next assay relates to CDC42BPB. The conditions noted are these: read-out: apparent Kd; compound concentrations:100 nM and 1000 nM (sheet 'Samples'); n = 1.
For the next assay, the system named is CIT. The conditions noted are these: read-out: apparent Kd; compound concentrations:100 nM and 1000 nM (sheet 'Samples'); n = 1.
The next assay relates to MARK2. The conditions noted are these: read-out: apparent Kd; compound concentrations:100 nM and 1000 nM (sheet 'Samples'); n = 1.
The next assay deals with PRKCA. The conditions noted are these: read-out: apparent Kd; compound concentrations:100 nM and 1000 nM (sheet 'Samples'); n = 1.
The test system of the next assay is RPS6KA3. The conditions noted are these: read-out: apparent Kd; compound concentrations:100 nM and 1000 nM (sheet 'Samples'); n = 1.
In the next assay the test system is RPS6KB1. The conditions noted are these: read-out: apparent Kd; compound concentrations:100 nM and 1000 nM (sheet 'Samples'); n = 1.
Where [1] appears, read: compound concentrations:100 nM and 1000 nM (sheet 'Samples').

Each structure is given as a SMILES string. Where two headings read alike, the source gives them in different places.

For `COC(=O)c1cccc(NC(=O)NC2CCN(c3ccnc(Nc4cc(OC)c(OC)c(OC)c4)n3)C2)c1` (stereo not shown) [GSK1379767A], the potency estimated from few doses is 1050 nM with IRAK3 (CATDS: 0.12620401960154601); 112 nM with PIK3CD (compound concentrations: 100 nM and 1000 nM (sheet 'Samples'), CATDS: 0.49933192218353101).
As to `CS(=O)(=O)CCn1c(=O)c(Oc2ccc(F)cc2F)cc2cnc(NC3CCOCC3)nc21` [RO5027956-000], the potency estimated from few doses is 892 nM in the assay with EPHB1, 1160 nM in the assay on LCK, 1930 nM in the assay on MAP3K11 (setting [1]) and 17.9 nM in the assay on MAPK14 (setting [1]).
With `COc1cc(Nc2nccc(-c3cnn4ncccc34)n2)cc(OC)c1` [GW801372X], the potency estimated from few doses in the assay with IRAK3 (CATDS: 2.51875293793523E-2) is 553 nM; in the assay on MAP3K11 (compound concentrations: 100 nM and 1000 nM (sheet 'Samples'), CATDS: 1.8293530288082401E-2), 1660 nM; in the assay on PIK3CD (compound concentrations: 100 nM and 1000 nM (sheet 'Samples'), CATDS: 4.4256260948390198E-2) it was 135 nM.
Take `CNc1cc(-c2ccc3c(N)n[nH]c3c2)nc(N)n1` [GSK2224810A]: the potency estimated from few doses with EPHB1 is 1180 nM; in the assay with PIK3CD (setting [1]), 83.4 nM.
For the compound `Cc1ccccc1-n1ncc(C(=O)c2ccccc2)c1N` [RO1151248-000], the potency estimated from few doses in the assay on ABL2 was 630 nM; in the assay on PIK3CD (compound concentrations: 100 nM and 1000 nM (sheet 'Samples'), CATDS: 6.44780865676087E-2), 184 nM.
With `CCN(CC)Cc1ccc(Nc2nccc(-c3cnn4ncccc34)n2)cc1` [GW780056X], the potency estimated from few doses is 1070 nM in the assay on NUAK2 (CATDS: 2.1304819470262599E-2) and 1620 nM in the assay with PAK6 (CATDS: 1.8956003976459398E-2).
`Cc1n[nH]c2cc(Nc3ccnc(Nc4cccc(CN5CCOCC5)c4)n3)ccc12` [GW682569X]: the potency estimated from few doses in the assay on IRAK3 (CATDS: 0.17881857649065999) was 348 nM; in the assay on PIK3CD (compound concentrations: 100 nM and 1000 nM (sheet 'Samples'), CATDS: 0.35370860335397603), 121 nM.
Consider `c1ccc(-c2n[nH]cc2Nc2ccnc3ccccc23)nc1` [GW694077X], for which the potency estimated from few doses is 57.6 nM in the assay with IRAK3 (CATDS: 9.0170551839232005E-2); 148 nM with PIK3CD (compound concentrations: 100 nM and 1000 nM (sheet 'Samples'), CATDS: 5.6537253255213298E-2); 2310 nM with PKN2 (compound concentrations: 100 nM and 1000 nM (sheet 'Samples'), CATDS: 2.23851306081322E-2).
In the case of `CS(=O)(=O)Nc1ccc(-c2ccnc3[nH]ccc23)cc1` [GSK993273A], the potency estimated from few doses with PIK3CD (setting [1]) was 183 nM.
`COc1cc[nH]c1/C=C1\C(=O)Nc2ccc([N+](=O)[O-])c(N3CC[C@@H](O)C3)c21` [RO0504985-000]: the potency estimated from few doses was 1280 nM with CDK2 (compound concentrations: 100 nM and 1000 nM (sheet 'Samples'), CATDS: 3.3217097054667903E-2); 1490 nM in the assay on NUAK2 (CATDS: 3.1931655972065397E-2).
In the case of `Cl.Cn1c(=O)c(Cc2ccccc2F)cc2cnc(NC3CCOCC3)nc21` [RO3305377-001], the potency estimated from few doses was 1180 nM with BTK; 105 nM with MAPK14 (compound concentrations: 100 nM and 1000 nM (sheet 'Samples'), CATDS: 8.5761159080735103E-2); 1640 nM in the assay on PAK6 (CATDS: 1.7508305071041501E-2).
Take `Cc1occc1-c1nc(N)c(OC[C@@H](N)Cc2c[nH]c3ccccc23)cc1-c1cc2c(C)n[nH]c2cn1` [GSK1660450B]: the potency estimated from few doses with CDC42BPB is 106 nM; in the assay with CIT it was 135 nM; in the assay with MARK2, 639 nM; in the assay with PIK3CD (setting [1]) it was 8.67 nM; in the assay on PKN2 (setting [1]), 2110 nM; in the assay with PRKCA it was 40 nM. Besides, the potency estimated from few doses is 861 nM in the assay on RPS6KA3 and 112 nM in the assay with RPS6KB1.
As for `NS(=O)(=O)c1ccc(N/C=C2\C(=O)Nc3ccc4ncsc4c32)cc1` [GW297361X], the potency estimated from few doses in the assay with CDK2 (compound concentrations: 100 nM and 1000 nM (sheet 'Samples'), CATDS: 7.9429171662671896E-2) was 232 nM.
As to `NS(=O)(=O)c1ccc(N/N=C2\C(=O)Nc3ccc(-c4cnco4)cc32)cc1` [GW276655_KCGS], the potency estimated from few doses with CDK2 (setting [1]) was 983 nM.
`COc1ccc(Nc2nccc(NCCNC(=O)Nc3cc(C)ccc3C)n2)cc1` [GSK1379899A]: the potency estimated from few doses in the assay on PIK3CD (compound concentrations: 100 nM and 1000 nM (sheet 'Samples'), CATDS: 0.14570623002858099) was 175 nM.

(Values after article PMC11062922 (Nature Chemical Biology, 2023).)
